# Experiments:
# [1] = target: T1, Ephrin type-A receptor 3 (Homo sapiens) (UniProt P29320); conditions: at 10 µM
# T1 sequence (whole entry): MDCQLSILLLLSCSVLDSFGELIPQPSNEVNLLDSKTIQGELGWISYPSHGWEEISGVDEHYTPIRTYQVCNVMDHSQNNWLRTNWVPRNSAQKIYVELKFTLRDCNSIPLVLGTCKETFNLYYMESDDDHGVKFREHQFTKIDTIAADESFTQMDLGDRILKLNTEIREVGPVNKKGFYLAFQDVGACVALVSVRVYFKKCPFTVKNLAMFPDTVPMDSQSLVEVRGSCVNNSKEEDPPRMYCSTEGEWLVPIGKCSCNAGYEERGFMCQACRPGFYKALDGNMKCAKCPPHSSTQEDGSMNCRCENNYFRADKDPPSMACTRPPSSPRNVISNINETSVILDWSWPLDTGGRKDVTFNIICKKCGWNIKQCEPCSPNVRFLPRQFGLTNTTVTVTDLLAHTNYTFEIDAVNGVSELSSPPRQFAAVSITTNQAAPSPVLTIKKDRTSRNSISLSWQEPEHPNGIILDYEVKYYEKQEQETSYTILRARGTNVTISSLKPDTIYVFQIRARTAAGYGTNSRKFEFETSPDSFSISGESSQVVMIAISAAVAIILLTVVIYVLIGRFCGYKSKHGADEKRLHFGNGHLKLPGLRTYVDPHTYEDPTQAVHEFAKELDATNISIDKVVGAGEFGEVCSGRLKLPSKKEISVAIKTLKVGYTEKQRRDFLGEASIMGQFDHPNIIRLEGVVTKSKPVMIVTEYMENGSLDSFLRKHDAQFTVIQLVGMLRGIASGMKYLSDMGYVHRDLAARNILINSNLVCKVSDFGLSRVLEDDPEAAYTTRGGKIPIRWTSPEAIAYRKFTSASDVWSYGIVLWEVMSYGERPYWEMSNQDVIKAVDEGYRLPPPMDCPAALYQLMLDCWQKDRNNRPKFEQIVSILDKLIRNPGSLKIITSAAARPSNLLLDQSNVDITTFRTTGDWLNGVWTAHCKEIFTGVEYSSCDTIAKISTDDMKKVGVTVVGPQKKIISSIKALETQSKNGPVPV
# [2] = target: Ephrin type-A receptor 4 (Homo sapiens) (UniProt P54764); conditions: at 1 µM
# [3] = target: Ephrin type-A receptor 4 (Homo sapiens) (UniProt P54764); conditions: at 10 µM
# [4] = target: Ephrin type-A receptor 5 (Homo sapiens) (UniProt P54756); conditions: at 1 µM
# [5] = target: Ephrin type-A receptor 5 (Homo sapiens) (UniProt P54756); conditions: at 10 µM
# [6] = target: Ephrin type-A receptor 7 (Homo sapiens) (UniProt Q15375); conditions: at 1 µM
# [7] = target: Ephrin type-A receptor 7 (Homo sapiens) (UniProt Q15375); conditions: at 10 µM
# [8] = target: T2, Ephrin type-A receptor 8 (Homo sapiens) (UniProt P29322); conditions: at 1 µM
# T2 sequence (whole entry): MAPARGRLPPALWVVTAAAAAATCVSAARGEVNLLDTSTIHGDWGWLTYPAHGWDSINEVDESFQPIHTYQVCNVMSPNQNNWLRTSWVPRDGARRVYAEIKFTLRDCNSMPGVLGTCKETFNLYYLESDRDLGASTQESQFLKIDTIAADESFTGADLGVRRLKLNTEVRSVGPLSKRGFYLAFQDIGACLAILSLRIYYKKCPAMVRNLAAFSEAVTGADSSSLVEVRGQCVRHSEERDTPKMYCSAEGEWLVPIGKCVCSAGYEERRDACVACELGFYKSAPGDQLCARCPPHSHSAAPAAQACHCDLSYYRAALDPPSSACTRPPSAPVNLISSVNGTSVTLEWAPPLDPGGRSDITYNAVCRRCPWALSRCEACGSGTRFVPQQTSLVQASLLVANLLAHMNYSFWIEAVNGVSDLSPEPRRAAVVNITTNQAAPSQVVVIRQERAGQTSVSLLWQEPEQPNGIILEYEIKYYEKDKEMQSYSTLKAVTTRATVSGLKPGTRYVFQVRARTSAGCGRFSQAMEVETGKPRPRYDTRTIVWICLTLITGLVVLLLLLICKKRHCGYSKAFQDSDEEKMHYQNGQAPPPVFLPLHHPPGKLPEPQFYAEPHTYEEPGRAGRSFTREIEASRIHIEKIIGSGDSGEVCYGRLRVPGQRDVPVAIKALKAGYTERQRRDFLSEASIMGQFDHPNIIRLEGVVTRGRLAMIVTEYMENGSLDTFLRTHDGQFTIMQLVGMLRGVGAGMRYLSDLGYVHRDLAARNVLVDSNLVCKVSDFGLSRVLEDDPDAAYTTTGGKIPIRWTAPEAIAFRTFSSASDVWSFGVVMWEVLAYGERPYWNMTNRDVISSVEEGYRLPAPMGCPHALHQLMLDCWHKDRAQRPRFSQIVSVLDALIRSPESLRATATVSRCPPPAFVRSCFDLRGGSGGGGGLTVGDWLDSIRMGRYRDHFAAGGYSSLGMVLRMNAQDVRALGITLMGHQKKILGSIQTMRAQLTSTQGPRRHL
# [9] = target: T2, Ephrin type-A receptor 8 (Homo sapiens); conditions: at 10 µM
# [10] = target: T3, Ephrin type-B receptor 1 (Homo sapiens) (UniProt P54762); conditions: at 1 µM
# T3 sequence (whole entry): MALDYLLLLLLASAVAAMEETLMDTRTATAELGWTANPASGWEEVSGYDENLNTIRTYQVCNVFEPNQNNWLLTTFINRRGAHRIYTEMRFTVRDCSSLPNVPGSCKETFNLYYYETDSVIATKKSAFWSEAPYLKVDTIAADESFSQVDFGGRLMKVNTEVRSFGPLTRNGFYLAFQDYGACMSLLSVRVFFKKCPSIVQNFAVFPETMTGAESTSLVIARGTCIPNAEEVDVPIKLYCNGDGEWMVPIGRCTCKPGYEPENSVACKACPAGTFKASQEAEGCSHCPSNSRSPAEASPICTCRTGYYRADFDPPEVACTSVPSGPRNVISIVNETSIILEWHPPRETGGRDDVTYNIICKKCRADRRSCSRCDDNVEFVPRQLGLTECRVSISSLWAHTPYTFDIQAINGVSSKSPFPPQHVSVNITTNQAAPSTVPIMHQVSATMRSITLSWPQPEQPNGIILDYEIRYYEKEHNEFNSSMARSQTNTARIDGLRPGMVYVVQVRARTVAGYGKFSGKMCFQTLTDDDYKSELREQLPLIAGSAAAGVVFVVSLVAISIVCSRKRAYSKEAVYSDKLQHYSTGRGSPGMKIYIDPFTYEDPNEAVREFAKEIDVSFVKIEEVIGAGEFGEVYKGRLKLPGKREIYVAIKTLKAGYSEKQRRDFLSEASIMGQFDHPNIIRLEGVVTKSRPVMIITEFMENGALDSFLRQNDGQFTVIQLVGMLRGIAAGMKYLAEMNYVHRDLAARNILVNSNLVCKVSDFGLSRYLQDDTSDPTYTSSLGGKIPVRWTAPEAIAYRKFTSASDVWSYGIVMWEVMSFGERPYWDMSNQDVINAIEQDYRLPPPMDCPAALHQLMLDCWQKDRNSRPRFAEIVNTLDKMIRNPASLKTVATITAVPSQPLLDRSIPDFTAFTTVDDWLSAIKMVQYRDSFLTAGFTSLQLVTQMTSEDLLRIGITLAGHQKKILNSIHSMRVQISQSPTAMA
# Chain of Ephrin type-A receptor 4 (Homo sapiens) (P54764 whole entry): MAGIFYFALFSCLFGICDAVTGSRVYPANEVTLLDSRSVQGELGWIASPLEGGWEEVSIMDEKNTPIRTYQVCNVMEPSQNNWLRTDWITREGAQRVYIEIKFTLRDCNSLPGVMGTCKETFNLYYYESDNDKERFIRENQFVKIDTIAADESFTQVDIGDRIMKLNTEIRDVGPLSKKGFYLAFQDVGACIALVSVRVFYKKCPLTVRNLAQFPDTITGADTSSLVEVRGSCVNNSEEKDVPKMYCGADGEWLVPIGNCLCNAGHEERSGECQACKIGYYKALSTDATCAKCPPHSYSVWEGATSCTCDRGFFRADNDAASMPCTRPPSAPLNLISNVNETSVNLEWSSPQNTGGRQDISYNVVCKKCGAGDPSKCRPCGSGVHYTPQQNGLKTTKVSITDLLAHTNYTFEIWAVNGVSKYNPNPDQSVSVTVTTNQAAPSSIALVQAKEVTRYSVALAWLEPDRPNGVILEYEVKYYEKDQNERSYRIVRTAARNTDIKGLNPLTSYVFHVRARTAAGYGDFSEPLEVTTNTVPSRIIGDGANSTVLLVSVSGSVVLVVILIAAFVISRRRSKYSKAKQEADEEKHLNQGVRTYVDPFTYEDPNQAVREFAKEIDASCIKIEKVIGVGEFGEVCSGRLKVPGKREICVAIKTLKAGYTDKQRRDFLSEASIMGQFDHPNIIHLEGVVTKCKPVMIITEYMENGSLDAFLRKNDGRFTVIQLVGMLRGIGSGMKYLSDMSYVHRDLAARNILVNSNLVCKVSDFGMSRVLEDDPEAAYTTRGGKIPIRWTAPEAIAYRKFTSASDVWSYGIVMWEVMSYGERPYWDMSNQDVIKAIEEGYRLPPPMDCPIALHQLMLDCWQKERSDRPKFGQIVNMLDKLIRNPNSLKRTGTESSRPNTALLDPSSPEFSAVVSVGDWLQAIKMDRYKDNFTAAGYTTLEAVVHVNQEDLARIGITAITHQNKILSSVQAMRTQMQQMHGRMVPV
# Chain of Ephrin type-A receptor 5 (Homo sapiens) (P54756 whole entry): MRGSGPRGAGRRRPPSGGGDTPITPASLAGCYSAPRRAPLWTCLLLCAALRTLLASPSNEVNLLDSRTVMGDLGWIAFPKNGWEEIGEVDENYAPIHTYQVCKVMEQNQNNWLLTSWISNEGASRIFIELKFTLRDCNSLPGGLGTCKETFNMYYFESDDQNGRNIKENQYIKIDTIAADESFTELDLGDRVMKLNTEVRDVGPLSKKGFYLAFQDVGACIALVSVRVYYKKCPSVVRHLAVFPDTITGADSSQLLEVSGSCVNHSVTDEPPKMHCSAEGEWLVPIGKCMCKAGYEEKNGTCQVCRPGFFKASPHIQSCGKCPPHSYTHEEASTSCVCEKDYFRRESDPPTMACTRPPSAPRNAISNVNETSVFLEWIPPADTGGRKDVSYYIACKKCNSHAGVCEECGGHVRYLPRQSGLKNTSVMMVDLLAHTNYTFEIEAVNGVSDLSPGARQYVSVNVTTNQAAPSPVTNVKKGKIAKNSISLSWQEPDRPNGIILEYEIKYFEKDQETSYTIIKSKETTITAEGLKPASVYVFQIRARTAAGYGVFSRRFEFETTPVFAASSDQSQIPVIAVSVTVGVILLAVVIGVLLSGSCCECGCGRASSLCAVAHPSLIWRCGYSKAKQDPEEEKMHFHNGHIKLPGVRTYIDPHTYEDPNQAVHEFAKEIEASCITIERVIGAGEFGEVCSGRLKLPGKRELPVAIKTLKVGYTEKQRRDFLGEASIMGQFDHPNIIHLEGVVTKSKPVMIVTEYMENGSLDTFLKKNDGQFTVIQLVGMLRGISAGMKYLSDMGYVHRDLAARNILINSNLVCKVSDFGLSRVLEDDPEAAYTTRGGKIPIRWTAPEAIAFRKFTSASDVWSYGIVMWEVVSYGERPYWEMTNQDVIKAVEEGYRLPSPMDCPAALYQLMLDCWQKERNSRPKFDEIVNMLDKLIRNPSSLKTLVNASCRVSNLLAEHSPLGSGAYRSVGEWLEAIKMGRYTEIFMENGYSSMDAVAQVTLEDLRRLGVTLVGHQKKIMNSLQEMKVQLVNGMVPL
# Chain of Ephrin type-A receptor 7 (Homo sapiens) (Q15375 28-998 limits assumed): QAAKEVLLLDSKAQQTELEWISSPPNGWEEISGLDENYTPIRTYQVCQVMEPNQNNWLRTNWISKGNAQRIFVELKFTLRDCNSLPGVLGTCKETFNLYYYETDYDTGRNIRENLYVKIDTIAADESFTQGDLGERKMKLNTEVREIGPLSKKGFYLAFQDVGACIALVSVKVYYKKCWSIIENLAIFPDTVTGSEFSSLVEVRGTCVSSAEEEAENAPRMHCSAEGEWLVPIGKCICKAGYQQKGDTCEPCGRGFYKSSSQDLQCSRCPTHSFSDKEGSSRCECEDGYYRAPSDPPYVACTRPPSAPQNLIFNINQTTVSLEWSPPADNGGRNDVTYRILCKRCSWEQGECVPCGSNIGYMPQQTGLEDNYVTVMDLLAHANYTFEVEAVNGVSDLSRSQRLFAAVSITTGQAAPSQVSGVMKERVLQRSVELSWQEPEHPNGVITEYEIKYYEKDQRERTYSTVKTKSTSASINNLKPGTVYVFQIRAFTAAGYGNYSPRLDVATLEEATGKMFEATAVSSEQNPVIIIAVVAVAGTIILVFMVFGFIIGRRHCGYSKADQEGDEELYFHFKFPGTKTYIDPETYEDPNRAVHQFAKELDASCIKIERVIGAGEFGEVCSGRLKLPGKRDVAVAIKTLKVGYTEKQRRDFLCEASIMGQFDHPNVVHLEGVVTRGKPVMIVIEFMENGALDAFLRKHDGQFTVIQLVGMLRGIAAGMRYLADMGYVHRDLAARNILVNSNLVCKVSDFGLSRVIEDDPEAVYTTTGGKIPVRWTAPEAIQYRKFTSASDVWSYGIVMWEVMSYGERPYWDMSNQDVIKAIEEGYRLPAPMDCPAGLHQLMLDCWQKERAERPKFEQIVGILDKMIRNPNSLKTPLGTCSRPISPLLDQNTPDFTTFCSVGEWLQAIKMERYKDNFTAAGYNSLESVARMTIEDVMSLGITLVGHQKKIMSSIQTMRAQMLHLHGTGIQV
smiles,measurement,setting,value
Oc1ccc(-c2nc(-c3ccc(F)cc3)c(-c3ccncc3)[nH]2)cc1,residual activity,[1],81%
same,residual activity,[2],117%
same,residual activity,[3],87%
same,residual activity,[4],103%
same,residual activity,[5],56%
same,residual activity,[6],103%
same,residual activity,[7],58%
same,residual activity,[8],93%
same,residual activity,[9],45%
same,residual activity,[10],115%
